From PubChem BioAssay
Results filed as inconclusive are left out. Active and inactive are the calls of the source.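 How the source made its calls, unless noted: active means normalized viability below 100% at a tested concentration; inactive means the rest.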

Key:
[1] = viability loss in pontine glioma line – cell-based, SU-DIPG-XVII, MIPE5.0, CellTiter-Glo, qHTS, dose response (AID 1347060; cut-off not given, nearly all actives have AC50 up to about 26 µM;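 on AC50: cells exposed to compound for 48 hours before viability readout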); conditions: CellTiter-Glo ATP luminescence
[2] = viability loss in pontine glioma line – cell-based, SU-DIPG-XIII, MIPE4.0, CellTiter-Glo, qHTS, dose response (AID 1347061; cut-off not given, nearly all actives have AC50 up to about 37 µM;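 further: cells exposed to compound for 48 hours before readout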); conditions: CellTiter-Glo ATP luminescence
[3] = viability loss in pontine glioma line – cell-based, JHH-DIPG-1, MIPE4.0, CellTiter-Glo, qHTS, dose response (AID 1347062; cut-off not given, nearly all actives have AC50 up to about 27 µM;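 on AC50: cells exposed to compound for two days before readout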); conditions: JHH-DIPG-1 viability, CellTiter-Glo ATP luminescence
[4] = viability loss in pontine glioma line – cell-based, SU-DIPG-IV, MIPE4.0, CellTiter-Glo, qHTS, dose response (AID 1347063; cut-off not given, nearly all actives have AC50 up to about 30 µM;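 further: compound exposure lasted 48 hours before the viability readout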); conditions: CellTiter-Glo ATP luminescence
[5] = viability loss in pontine glioma line – cell-based, SU-DIPG-XIII, MIPE5.0, CellTiter-Glo, qHTS, dose response (AID 1347064; cut-off not given, nearly all actives have AC50 up to about 23 µM;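 on AC50: cells exposed to compound for 48 hours before the viability read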); conditions: CellTiter-Glo ATP luminescence
[6] = viability loss in pontine glioma line – cell-based, SU-DIPG-XXV, MIPE5.0, CellTiter-Glo, qHTS, dose response (AID 1347065; cut-off not given, nearly all actives have AC50 up to about 26 µM;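 further: cells exposed to compound for 48 hours before ATP readout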); conditions: CellTiter-Glo ATP luminescence
[7] = growth inhibition of DIPG cells – cell-based, MIPE4.0 library, CellTiter-Glo luminescence, qHTS (AID 1347066; cut-off not given, nearly all actives have AC50 up to about 30 µM;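 further: cells exposed to compound for 48 hours before readout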); conditions: SU-DIPG-VI viability, CellTiter-Glo ATP luminescence
[8] = JHH-DIPG-1 glioma cell viability, MIPE5.0 library, CellTiter-Glo luminescence, qHTS (AID 1347067; cut-off not given, nearly all actives have AC50 up to about 26 µM;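 further: cells exposed to compound for 48 hours before readout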); conditions: JHH-DIPG-1 glioma viability, CellTiter-Glo ATP luminescence
[9] = growth inhibition of DIPG cells – cell-based, MIPE5.0 library, qHTS (AID 1347068; cut-off not given, nearly all actives have IC50 up to about 30 µM;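 on IC50: cells exposed to compound for 48 hours before viability readout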); conditions: SU-DIPG-XXV viability
[10] = viability loss with induced miR-34 in A549 – imaging, A549 dox-inducible miR-34, nuclei and caspase counts, primary screen (AID 1347080;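 active means compounds whose cell count with miR-34 switched on is under 0.7 times the count with it off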); conditions: A549 miR-34 inducible, Hoechst nuclei count, 48 h
[11] = MELAS cybrid and Rieske KO viability enhancers – cell-based, MELAS cybrids, Rieske KO mouse fibroblasts, CellTiter-Glo, primary screen (AID 1508586;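 active means mean z-score across replicates of 1.96 or higher in either the MELAS or the Rieske mutant cell line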;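 further: z relative to plate mean and SD of compound and empty wells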); conditions: low glucose
[12] = drug combination growth inhibition, ovarian cancer – cell-based, oncology-focused library, rucaparib conditional, profiling panel (AID 1508598); conditions: patient-derived ovarian cancer cells, CellTiter-Glo viability, 144 h, stronger effect = lower value
[13] = stronger effect = lower value, cell number ratio, induced over uninduced
[14] = measured here: relative caspase fold change +Dox/-Dox
[15] = measured here: total cells with miR-34 induction, stronger effect = lower value
[16] = measured here: total cells without miR-34 induction
[17] = MELAS cybrid survival, CellTiter-Glo 48 h, stronger effect = higher value
[18] = Rieske KO mouse fibroblast survival, CellTiter-Glo 72 h

CC(C)(OCc1nn(Cc2ccccc2)c2ccccc12)C(=O)O
9310: cell count [10, 15]
0.724: fold change [10, 14]
9960: cell count [10, 16]
inactive: outcome [1] | outcome [2] | outcome [3] | outcome [4] | outcome [5] | outcome [6] | outcome [7] | outcome [8] | outcome [9] | fold change [10, 13] 0.935 | z-score [11, 17] -0.401
-0.561: z-score [11, 18]

CN1c2cc(O)c(N=NC(N)=O)cc2CC1S(=O)(=O)O (configuration not stated)
9600: cell count [10, 15]
0.61: fold change [10, 14]
inactive: outcome [1] | outcome [2] | outcome [3] | outcome [4] | outcome [5] | outcome [6] | outcome [7] | outcome [8] | outcome [9] | fold change [10, 13] 0.929 | z-score [11, 17] -0.39
10300: cell count [10, 16]
0.79: z-score [11, 18]

COCCn1c2c([n+](Cc3cnccn3)c1C)C(=O)c1ccccc1C2=O
active: AC50 [1] 9.34 nM | AC50 [2] 66.2 nM | AC50 [3] 46.9 nM | AC50 [4] 14.8 nM | AC50 [5] 1.66 nM | AC50 [6] 26.3 nM | AC50 [7] 23.5 nM | AC50 [8] 105 nM | IC50 [9] 29.5 nM | viability ([12]; at 0.000305 µM, OCI-C5x cells, with rucaparib 10 µM, 100% = cells with rucaparib alone) 92.6% | viability ([12]; at 0.000305 µM, OCI-C5x cells, without rucaparib) 88.5% | viability ([12]; at 0.00122 µM, OCI-C5x cells, with rucaparib 10 µM, 100% = cells with rucaparib alone) 88.5% | viability ([12]; at 0.00122 µM, OCI-C5x cells, without rucaparib) 93.8% | viability ([12]; at 0.00122 µM, OCI-P5x cells, without rucaparib) 99.4% | viability ([12]; at 0.00488 µM, OCI-C5x cells, with rucaparib 10 µM, 100% = cells with rucaparib alone) 90.5% | viability ([12]; at 0.00488 µM, OCI-C5x cells, without rucaparib) 91.8% | viability ([12]; at 0.00488 µM, OCI-P5x cells, without rucaparib) 49.6% | viability ([12]; at 0.0195 µM, OCI-C5x cells, with rucaparib 10 µM, 100% = cells with rucaparib alone) 83% | viability ([12]; at 0.0195 µM, OCI-C5x cells, without rucaparib) 14.6% | viability ([12]; at 0.0195 µM, OCI-P5x cells, with rucaparib 20 µM, 100% = cells with rucaparib alone) 61.5% | viability ([12]; at 0.0195 µM, OCI-P5x cells, without rucaparib) 8.64% | viability ([12]; at 0.0781 µM, OCI-C5x cells, with rucaparib 10 µM, 100% = cells with rucaparib alone) 11% | viability ([12]; at 0.0781 µM, OCI-C5x cells, without rucaparib) 3.7% | viability ([12]; at 0.0781 µM, OCI-P5x cells, with rucaparib 20 µM, 100% = cells with rucaparib alone) 18.6% | viability ([12]; at 0.0781 µM, OCI-P5x cells, without rucaparib) 1.55% | viability ([12]; at 0.313 µM, OCI-C5x cells, with rucaparib 10 µM, 100% = cells with rucaparib alone) 3.83% | viability ([12]; at 0.313 µM, OCI-C5x cells, without rucaparib) 2.36% | viability ([12]; at 0.313 µM, OCI-P5x cells, with rucaparib 20 µM, 100% = cells with rucaparib alone) 1.82% | viability ([12]; at 0.313 µM, OCI-P5x cells, without rucaparib) 0.757% | viability ([12]; at 1.25 µM, OCI-C5x cells, with rucaparib 10 µM, 100% = cells with rucaparib alone) 2.25% | viability ([12]; at 1.25 µM, OCI-C5x cells, without rucaparib) 1.76% | viability ([12]; at 1.25 µM, OCI-P5x cells, with rucaparib 20 µM, 100% = cells with rucaparib alone) 1.09% | viability ([12]; at 1.25 µM, OCI-P5x cells, without rucaparib) 0.567% | viability ([12]; at 5 µM, OCI-C5x cells, with rucaparib 10 µM, 100% = cells with rucaparib alone) 0.969% | viability ([12]; at 5 µM, OCI-C5x cells, without rucaparib) 1.42% | viability ([12]; at 5 µM, OCI-P5x cells, with rucaparib 20 µM, 100% = cells with rucaparib alone) 0.522% | viability ([12]; at 5 µM, OCI-P5x cells, without rucaparib) 0.371%
inactive: fold change [10, 13] 1.7 | z-score [11, 17] -0.74 | viability ([12]; at 0.000305 µM, OCI-P5x cells, with rucaparib 20 µM, 100% = cells with rucaparib alone) 116% | viability ([12]; at 0.000305 µM, OCI-P5x cells, without rucaparib) 108% | viability ([12]; at 0.00122 µM, OCI-P5x cells, with rucaparib 20 µM, 100% = cells with rucaparib alone) 128% | viability ([12]; at 0.00488 µM, OCI-P5x cells, with rucaparib 20 µM, 100% = cells with rucaparib alone) 114%
-2.86: z-score [11, 18]
551: cell count [10, 16]
0.996: fold change [10, 14]
936: cell count [10, 15]
